Reference: the supplement of paper PMC3334620
In all, about 33,000 sequences were measured (“E-score (-0.5 to 0.5)”: median about -0.041, highest 2% from about 0.37 on). Many of the other results were omitted from the sample, so the highest values are more common in it than they were.

target: T1, Ecm22 (UniProt Q05958); assay: PBM E-score (8-mer binding enrichment) (E-score (-0.5 to 0.5)); higher = stronger / more preferred TF binding; details: protein concentration: 200 nM; construct: GST-full length
T1 sequence: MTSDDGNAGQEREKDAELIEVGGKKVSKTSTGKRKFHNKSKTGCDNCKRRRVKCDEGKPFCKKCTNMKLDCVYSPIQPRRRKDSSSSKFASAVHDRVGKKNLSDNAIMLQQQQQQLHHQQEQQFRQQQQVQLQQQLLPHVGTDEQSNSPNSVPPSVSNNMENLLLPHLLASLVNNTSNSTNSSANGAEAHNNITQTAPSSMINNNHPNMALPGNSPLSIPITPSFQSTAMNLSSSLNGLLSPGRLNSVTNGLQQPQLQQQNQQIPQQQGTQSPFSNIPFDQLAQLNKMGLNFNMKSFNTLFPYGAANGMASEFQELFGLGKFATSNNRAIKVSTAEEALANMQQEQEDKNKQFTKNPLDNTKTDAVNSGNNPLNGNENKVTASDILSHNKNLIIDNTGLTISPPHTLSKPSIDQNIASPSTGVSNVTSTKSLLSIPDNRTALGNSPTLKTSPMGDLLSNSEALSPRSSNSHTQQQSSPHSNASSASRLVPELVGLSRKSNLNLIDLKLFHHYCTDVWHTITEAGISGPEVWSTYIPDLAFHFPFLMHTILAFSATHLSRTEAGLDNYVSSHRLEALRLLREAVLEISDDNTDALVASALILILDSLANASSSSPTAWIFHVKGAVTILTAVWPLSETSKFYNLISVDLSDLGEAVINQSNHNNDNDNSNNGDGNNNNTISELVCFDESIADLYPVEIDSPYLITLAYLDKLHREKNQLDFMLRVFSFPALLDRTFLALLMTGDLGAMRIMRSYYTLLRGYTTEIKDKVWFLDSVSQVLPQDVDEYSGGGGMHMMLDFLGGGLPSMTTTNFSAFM
Experimental: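 Universal 'all 10-mer' protein binding microarrays (Agilent AMADID 015681) probed with GST-tagged S. cerevisiae TFs (full-length or DBD) made by in vitro transcription/translation (PURExpress), about 100-200 nM. Bound TF was detected with fluorescent anti-GST. Each ungapped 8-mer (which stands for itself and its reverse complement) is scored by the PBM enrichment score (E-score), a modified Wilcoxon-Mann-Whitney statistic from -0.5 to +0.5, computed with the Universal PBM Analysis Suite. Scale: above 0.35 generally sequence-specific binding.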

Sequence | PBM E-score
TAACGACA | 0.352
AGAACCCG | -0.0503
CCGAGTAA | 0.256
ATTCGTTG | 0.277
AGATGGCG | -0.102
ATTCGTAA | 0.405
AAGAGGTC | -0.207
AGCAACGG | 0.203
GCAGTAAA | -0.0139
GACTGAAC | 0.0447
GCTGCTAC | 0.124
TAACGAGA | 0.369
CATCGTGC | 0.164
ACCTCGTC | 0.17
AAATACGC | 0.194
GGTATGGA | -0.15
ATCTCGGC | 0.0673
CCTAACAC | 0.0728
CATCAGCC | -0.121
CCAGTCAA | -0.166
ACCTCGTG | 0.251
TTATAGAA | -0.0153
CCGGAACG | 0.445
ATCGTAGA | 0.272
ACGAGCCG | 0.389

Sequence | PBM E-score
GACGATGA | -0.0197
AACCAAAG | -0.0743
CACGAATA | 0.117
AGCGTTTA | 0.168
CCAAACGG | 0.287
GCTCGTCA | 0.0115
CACGATGC | 0.136
GCTAGCCC | -0.379
GCCGTAGC | 0.163
CATGCTCA | -0.229
AGGCTCTC | -0.162
ATACGAAT | 0.45
CAAGCAAC | 0.00354
AGGGAACA | -0.166
ATCGTTAC | 0.264
AAGTACCG | 0.152
CAGAACGA | 0.379
CCGAGCGA | 0.237
GGTTCCCA | -0.173
CGGCGCAG | -0.0964
CCAACCAA | -0.0915
ACGGAGCC | -0.084
AGTATGGC | -0.0838
CGATAGCG | 0.128
GATCGTCC | -0.0538

Sequence | PBM E-score
AACGGGCT | 0.16
TGTCGTAA | 0.428
ACGAACCA | 0.391
CCTCTAAA | -0.193
ACGCTCGG | 0.21
ATACGGGA | 0.389
AATCGTTG | 0.165
CTTTTTCC | -0.068
ATTTGCGG | 0.0753
CTTCGTCC | -0.243
CTACGGCA | 0.1
GCTAACGA | 0.281
ACCGGGCG | 0.0784
AGAAACGG | 0.272
CTTCGTTC | 0.47
GGTGTGAC | -0.177
CACGAAGA | 0.226
ACCGTATG | 0.325
TTACGCAA | 0.115
CAGGAGAC | 0.0295
AATATACG | 0.461
AGACGGTA | -0.121
AGGTCTGC | -0.195
CTTTTCCA | -0.271
GCAACTGA | 0.0723

Sequence | PBM E-score
AAACGAGT | 0.456
GAAGTGTC | -0.055
AGGCTGGG | -0.263
TGTGTCAA | -0.0896
GATCGTAC | 0.454
CGCGTATC | 0.232
AAAAACGA | 0.323
GGCGTTGA | -0.126
CCAAACGA | 0.437
CGCAGTAC | 0.174
AACGAAGA | 0.421
ATAGGTTC | 0.00586
ATAAACGA | 0.484
AAAATCAC | -0.0192
GCTGGCAC | -0.325
TTCTTAAA | -0.107
CGTTTGGA | 0.366
AACACAAT | -0.00044
AACGATCA | 0.346
TACCACGA | 0.0887
CCGCCTAG | -0.193
GCGTACCC | 0.229
CGTGGCGC | 0.0496
ACCCGTCT | -0.0476
GAGCGAGC | 0.354

Sequence | PBM E-score
TCATCGGA | -0.0141
AGATAGCT | -0.0945
ATCGTTCG | 0.373
ACCTTCGC | 0.143
TACGAGGA | 0.466
AGAGCGGC | -0.228
AACGTTTA | 0.319
AACGACAC | 0.421
GGTTCGAC | 0.0422
AACCAATT | -0.233
ACGACGGC | 0.37
AACGAACG | 0.437
ACTTTGGG | -0.263
CCTACGAC | 0.232
CGAGTACA | 0.246
AAACGAAG | 0.457
GGGAACAA | 0.143
CGTATGTC | 0.342
ACGTTCCA | 0.214
ATTTCGTA | 0.444
CACCGTAC | 0.4
CTAAGCTC | -0.2
ACTTTACA | -0.00715
CTTGTGTC | -0.0755
CACGAGCG | 0.201

Sequence | PBM E-score
GCTCTAAA | -0.144
GGGTCGAA | -0.0301
ACGGCCCG | 0.208
TCAAACGA | 0.452
GACGTACA | 0.211
CCGAACGG | 0.222
AATCGTTC | 0.426
GCGTCGCA | 0.23
ACGACCCT | 0.331
GTTTCCTA | 0.0344
ACTCGTAA | 0.437
AAACCGTA | 0.27
AGTCGTCA | -0.236
CATTGGCG | -0.239
CTGTATAA | 0.0431
GATATAAC | 0.156
CGCACCAC | 0.0793
GAACGGAC | 0.279
CTGTCGAA | -0.00303
AGGACGGG | -0.147
TCTCCTAA | -0.203
ATTAAACC | -0.0934
ACTCGTTC | 0.466
ACCCCGGT | 0.00636
GTTCCAAC | 0.135

Sequence | PBM E-score
GCTCGTAC | 0.486
TCGAACAA | 0.109
AGTGCGTA | 0.14
ACGAGAGA | 0.353
AGTATAAA | 0.241
CTGCGAGC | 0.0428
AGCGTACA | 0.179
GCGTTCAA | 0.0639
AGGGCGCG | -0.0881
GTATGAAC | 0.234
GTCAGGGA | -0.19
GGAACGGA | 0.435
CACGACTG | 0.0526
AGCGGGTG | -0.186
CCGTTCCG | 0.441
AACGAAAA | 0.364
CGGACGAG | -0.0963
CGGATACC | 0.0623
CCCTACGG | -0.215
GTTTACGA | 0.46
AAAACTCG | 0.182
AATACGAA | 0.419
